Drawing on PubChem BioAssay (EPA / NIEHS), this text covers AC50 and outcome for 3 compounds.

A structure can be active in one record and inactive in another. The source made the active and inactive calls. The calls were made as follows: active = hit-call score of the fitted dose curve at least 0.9, where 1 is the maximum; inactive = score below 0.9.

The nature of assay [1]: ATG_CRE_CIS: Attagene CIS-FACTORIAL HepG2 Assay for human cAMP Responsive Element (CRE) binding protein 3 (AID 2282926). The settings on record: HepG2 CRE cis-reporter, Attagene multiplexed mRNA; actives raise or lower the signal. Put shortly:
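Transfected HepG2 were treated for 24 hours, then RNA was extracted and reporter cDNA amplified with sequence-specific primers. Labelled fragments were separated by capillary electrophoresis, and the CRE signal was fitted bidirectionally with DMSO as baseline.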

For assay [2], the target named is CCAAT/enhancer-binding protein beta (Homo sapiens) (UniProt P17676). Put plainly: ATG_C_EBP_CIS: Attagene CIS-FACTORIAL HepG2 Assay for human CCAAT/Enhancer Binding Protein (C/EBP) beta (AID 2282927). The settings on record: HepG2 Attagene cis-factorial transcription factor reporter; actives raise or lower the signal. An outline of the steps:
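Changes in reporter mRNA, rather than exogenous chimeric receptor activity, reflect native C/EBP signalling in transfected HepG2 cells dosed for 24 h; transcripts are detected by RT-PCR and capillary electrophoresis.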

The nature of assay [3]: ATG_CMV_CIS: Attagene CIS-FACTORIAL HepG2 Assay for human CMV (Internal Marker) (AID 2282928).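 Also: endpoint acts as a background internal control marker rather than a target.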 The note with it: HepG2 CMV promoter reporter, transcription factor profiling; actives raise or lower the signal. An outline of the steps:
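HepG2 cells transiently transfected with multiple cis-regulated reporter units; 24 h compound exposure. Reporter mRNA quantified by RT-PCR, 6-FAM primer-extension labeling, HpaI digestion and capillary electrophoresis; bidirectional fitting against DMSO baseline.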

Assay [4] is described as follows: ATG_DR4_LXR_CIS: Attagene CIS-FACTORIAL HepG2 Assay for human Liver X Receptor (LXR), DR4 submotif (AID 2282929). The note with it: HepG2 Attagene DR4 cis-reporter, mRNA transcription; actives raise or lower the signal. An outline of the steps: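 After transient transfection with multiplexed cis-promoter reporter units, HepG2 cells received test chemicals for 24 h. Reporter mRNA induction, detected by fluorescence after RT-PCR and capillary electrophoresis, was scored relative to DMSO.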

Assay [5] concerns the target Aryl hydrocarbon receptor (Homo sapiens) (UniProt P35869). Put plainly: ATG_Ahr_CIS: Attagene CIS-FACTORIAL HepG2 Assay for human Aryl Hydrocarbon Receptor (Ahr) (AID 2282930). The settings on record: HepG2 AhR cis-factorial reporter transcription; actives raise or lower the signal. An outline of the steps: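 HepG2, transient MRTU (cis) transfection, 24 h exposure. RNA → cDNA → PCR → 6-FAM primer extension → HpaI 2 h 37 C → CE. Fit: bidirectional, DMSO baseline.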

The nature of assay [6]: ATG_AP_1_CIS: Attagene CIS-FACTORIAL HepG2 Assay for human Activator Protein 1 (AP-1) (AID 2282931). The settings on record: HepG2 Attagene cis-factorial AP-1 reporter mRNA; actives raise or lower the signal. An outline of the steps: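 After 24 h incubation with test chemical, RNA from transfected HepG2 cells was reverse-transcribed, amplified, fluorescently labelled and digested before capillary electrophoresis. Reporters were driven by cis-regulatory promoters; activity fitted bidirectionally versus DMSO.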

Assay [7] is described as follows: ATG_AP_2_CIS: Attagene CIS-FACTORIAL HepG2 Assay for human Activator Protein 2 (AP-2) (AID 2282932). The settings on record: HepG2 AP-2 cis-reporter, Attagene transcription factor profiling; actives raise or lower the signal. An outline of the steps:
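HepG2, transient MRTU transfection, cis-regulated reporters; 24 h compound exposure; RNA isolated, RT-PCR, 6-FAM labelling, HpaI digest, CE fluorescence. DMSO = negative control/baseline, bidirectional fit.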

Assay [8] is described as follows: ATG_BRE_CIS: Attagene CIS-FACTORIAL HepG2 Assay for human Bone Morphogenetic Protein (BMP) Response Element (BRE) (AID 2282933). The note with it: HepG2 BMP response element reporter, Attagene transcription factor profiling; actives raise or lower the signal. An outline of the steps: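 A HepG2 multiplex reporter system measured inducible reporter mRNA 24 h post-dosing. Detection: RT-PCR, 6-FAM primer extension, HpaI digestion, capillary electrophoresis. Activity fitted bidirectionally relative to DMSO.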

For assay [9], the target named is Retinoic acid receptor alpha (Homo sapiens) (UniProt P10276). Put plainly: ATG_DR5_RAR_CIS: Attagene CIS-FACTORIAL HepG2 Assay for human Retinoic Acid Receptor Alpha (RARE), DR5 submotif (AID 2282934). The settings on record: HepG2 Attagene cis-factorial RARE DR5 reporter, mRNA; actives raise or lower the signal. An outline of the steps:
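HepG2, transient cis-reporter transfection, 24 h exposure. mRNA readout: RT-PCR, FAM label, HpaI cut, capillary electrophoresis. DMSO baseline, gain/loss fitting.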

For assay [10], the target named is Transcription factor E2F1 (Homo sapiens) (UniProt Q01094). The assay can be described thus: ATG_E2F_CIS: Attagene CIS-FACTORIAL HepG2 Assay for human E2F Transcription Factor 1 (AID 2282935). The settings on record: HepG2 Attagene cis-reporter, E2F reporter RNA transcripts; actives raise or lower the signal. Put shortly: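 Cis-element reporter mRNA induction in transiently transfected HepG2, 24 h exposure. Activity fitted in both directions relative to DMSO negative control.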
Sequence of Transcription factor E2F1 (Homo sapiens) (Q01094 whole entry, looked up): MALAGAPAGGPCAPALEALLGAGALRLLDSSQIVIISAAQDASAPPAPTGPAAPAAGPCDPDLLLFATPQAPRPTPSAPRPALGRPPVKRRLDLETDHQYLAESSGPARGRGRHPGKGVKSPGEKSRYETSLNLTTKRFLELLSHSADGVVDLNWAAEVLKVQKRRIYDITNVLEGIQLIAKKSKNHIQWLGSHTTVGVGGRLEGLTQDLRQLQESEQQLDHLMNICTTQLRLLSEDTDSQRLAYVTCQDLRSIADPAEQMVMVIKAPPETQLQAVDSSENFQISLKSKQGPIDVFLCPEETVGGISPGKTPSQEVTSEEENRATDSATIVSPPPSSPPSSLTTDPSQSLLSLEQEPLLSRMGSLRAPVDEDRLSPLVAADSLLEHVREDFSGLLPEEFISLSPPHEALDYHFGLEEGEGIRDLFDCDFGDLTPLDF

Assay [11] in a line: ATG_E_Box_CIS: Attagene CIS-FACTORIAL HepG2 Assay for human Enhancer Box (E-box) (AID 2282936). The note with it: HepG2 E-box cis-reporter transcription, actives raise or lower the signal. An outline of the steps: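 Cells: HepG2 (human liver), transient MRTU transfection. Exposure 24 h. RNA → oligo(dT) RT → PCR → 6-FAM label → HpaI → CE. Activity fitted both directions relative to DMSO.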

Assay [12] in a line: ATG_M_61_CIS: Attagene CIS-FACTORIAL HepG2 Assay for M61 Transcription Factor (Internal Marker) (AID 2282937). The note with it: HepG2 Attagene CIS-FACTORIAL M61 internal marker reporter; actives raise or lower the signal. Put shortly: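 Using transiently transfected HepG2 liver cells, reporter transcript levels were assessed 24 h post-dosing by RT-PCR and capillary electrophoresis. Changes in either direction were fitted relative to DMSO controls.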

Assay [13] is described as follows: ATG_EGR_CIS: Attagene CIS-FACTORIAL HepG2 Assay for human Early Growth Response 1 (EGR1) (AID 2282938). The note with it: HepG2 Attagene CIS-FACTORIAL EGR reporter mRNA; actives raise or lower the signal. Put shortly: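 Fluorescent capillary-electrophoresis signal of reporter cDNA fragments serves as read-out. HepG2 cells bear transiently transfected cis-promoter reporter units and are exposed 24 h; gain- or loss-of-signal is fitted against DMSO.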

Assay [14] can be described thus: ATG_M_19_CIS: Attagene CIS-FACTORIAL HepG2 Assay for M19 Transcription Factor (Internal Marker) (AID 2282939). The note with it: HepG2 Attagene CIS-FACTORIAL M19 internal marker reporter; actives raise or lower the signal. Put shortly:
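Chemical-treated HepG2 (24 h) with MRTU constructs; reporter transcripts detected by fluorescent RT-PCR fragment analysis on capillary electrophoresis. Internal background marker, DMSO as baseline.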

A short description of assay [15]: ATG_ERE_CIS: Attagene CIS-FACTORIAL HepG2 Assay for Estrogen Response Element (ERE) (AID 2282940). The settings on record: HepG2 ERE cis-reporter, Attagene RNA transcript; actives raise or lower the signal. Put shortly: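 Human liver cells (HepG2) bearing transiently transfected, promoter-regulated reporter units were exposed 24 h. Reporter mRNA induction was detected by capillary electrophoresis of labelled RT-PCR products and fitted bidirectionally to DMSO.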

A short description of assay [16]: ATG_Ets_CIS: Attagene CIS-FACTORIAL HepG2 Assay for human Erythroblast Transformation Specific (ETS) (AID 2282941). The settings on record: HepG2 ETS cis-reporter transcription, actives raise or lower the signal. An outline of the steps:
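HepG2 cells transiently transfected with cis-promoter reporter transcription units were dosed for 24 h; reporter mRNA was measured by RT-PCR, 6-FAM primer extension, HpaI digestion and capillary electrophoresis, with bidirectional fitting against DMSO baseline.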

Assay [17] concerns the target Hepatocyte nuclear factor 3-beta (Homo sapiens) (UniProt Q9Y261). Put plainly: ATG_FoxA2_CIS: Attagene CIS-FACTORIAL HepG2 Assay for human Forkhead box A2 (FOXA2) (AID 2282942). The settings on record: HepG2 cis-reporter transcription factor activity, 24 h; actives raise or lower the signal. Put shortly: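 Fluorescence signal of reporter cDNA fragments, separated by capillary electrophoresis, reflects endogenous transcription factor activity in transfected HepG2 after 24 h. Both increases and decreases fitted against DMSO.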

Assay [18] is described as follows: ATG_GATA_CIS: Attagene CIS-FACTORIAL HepG2 Assay for human GATA Binding Protein (AID 2282944). The settings on record: HepG2 GATA cis-element reporter, Attagene multiplex mRNA; actives raise or lower the signal. An outline of the steps: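 Transfected cis-reporter HepG2 cells were treated with chemicals for 24 hours. Total RNA was then converted to cDNA, amplified with reporter-specific primers and analysed by fluorescent capillary electrophoresis, using DMSO-treated wells as baseline.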

Assay [19] can be described thus: ATG_GLI_CIS: Attagene CIS-FACTORIAL HepG2 Assay for human Zinc Finger Protein GLI1 (AID 2282945). The settings on record: HepG2, Attagene cis-factorial reporter mRNA, GLI element; actives raise or lower the signal. Put shortly:
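Bidirectional curve fits relative to DMSO, using reporter mRNA levels from RT-PCR plus capillary electrophoresis. Cells were HepG2 transiently carrying cis-regulated reporter constructs, harvested 24 h after dosing.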

The nature of assay [20]: ATG_FoxO_CIS: Attagene CIS-FACTORIAL HepG2 Assay for human Forkhead box O (FoxO) (AID 2282943). The note with it: HepG2 Attagene cis-reporter, FoxO element, mRNA; actives raise or lower the signal. Put shortly: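 Human hepatoma HepG2 cells carry transiently introduced reporter transcription units controlled by cis promoter elements. Chemical treatment lasted 24 h, and mRNA signal was compared with DMSO.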

Sequence of Hepatocyte nuclear factor 3-beta (Homo sapiens) (Q9Y261 whole entry, looked up, the tested form may be a part): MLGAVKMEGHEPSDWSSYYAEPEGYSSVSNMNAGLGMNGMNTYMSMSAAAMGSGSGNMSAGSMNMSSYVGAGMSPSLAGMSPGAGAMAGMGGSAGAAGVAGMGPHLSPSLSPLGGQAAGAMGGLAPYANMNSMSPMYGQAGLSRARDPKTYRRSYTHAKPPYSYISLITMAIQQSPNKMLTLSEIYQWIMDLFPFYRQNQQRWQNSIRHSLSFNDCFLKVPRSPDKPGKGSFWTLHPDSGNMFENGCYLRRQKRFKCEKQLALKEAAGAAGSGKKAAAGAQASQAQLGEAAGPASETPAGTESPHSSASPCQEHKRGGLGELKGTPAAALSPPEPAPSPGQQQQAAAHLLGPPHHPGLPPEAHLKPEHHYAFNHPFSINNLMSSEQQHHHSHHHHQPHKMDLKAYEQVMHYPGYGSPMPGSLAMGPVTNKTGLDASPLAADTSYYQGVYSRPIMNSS
Sequence of Retinoic acid receptor alpha (Homo sapiens) (P10276 whole entry, looked up): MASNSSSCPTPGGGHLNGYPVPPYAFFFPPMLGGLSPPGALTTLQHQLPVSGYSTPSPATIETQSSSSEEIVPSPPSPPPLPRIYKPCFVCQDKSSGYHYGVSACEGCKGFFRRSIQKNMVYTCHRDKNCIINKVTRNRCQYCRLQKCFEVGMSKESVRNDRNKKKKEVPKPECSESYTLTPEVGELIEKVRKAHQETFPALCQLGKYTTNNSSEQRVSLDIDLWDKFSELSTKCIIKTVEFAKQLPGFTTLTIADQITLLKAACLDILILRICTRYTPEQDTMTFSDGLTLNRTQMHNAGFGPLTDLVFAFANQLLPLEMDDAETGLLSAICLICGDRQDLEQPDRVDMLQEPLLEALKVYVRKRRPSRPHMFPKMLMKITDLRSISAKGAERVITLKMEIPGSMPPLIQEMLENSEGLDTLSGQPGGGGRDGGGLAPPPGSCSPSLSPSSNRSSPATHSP
Sequence of Aryl hydrocarbon receptor (Homo sapiens) (P35869 whole entry, looked up): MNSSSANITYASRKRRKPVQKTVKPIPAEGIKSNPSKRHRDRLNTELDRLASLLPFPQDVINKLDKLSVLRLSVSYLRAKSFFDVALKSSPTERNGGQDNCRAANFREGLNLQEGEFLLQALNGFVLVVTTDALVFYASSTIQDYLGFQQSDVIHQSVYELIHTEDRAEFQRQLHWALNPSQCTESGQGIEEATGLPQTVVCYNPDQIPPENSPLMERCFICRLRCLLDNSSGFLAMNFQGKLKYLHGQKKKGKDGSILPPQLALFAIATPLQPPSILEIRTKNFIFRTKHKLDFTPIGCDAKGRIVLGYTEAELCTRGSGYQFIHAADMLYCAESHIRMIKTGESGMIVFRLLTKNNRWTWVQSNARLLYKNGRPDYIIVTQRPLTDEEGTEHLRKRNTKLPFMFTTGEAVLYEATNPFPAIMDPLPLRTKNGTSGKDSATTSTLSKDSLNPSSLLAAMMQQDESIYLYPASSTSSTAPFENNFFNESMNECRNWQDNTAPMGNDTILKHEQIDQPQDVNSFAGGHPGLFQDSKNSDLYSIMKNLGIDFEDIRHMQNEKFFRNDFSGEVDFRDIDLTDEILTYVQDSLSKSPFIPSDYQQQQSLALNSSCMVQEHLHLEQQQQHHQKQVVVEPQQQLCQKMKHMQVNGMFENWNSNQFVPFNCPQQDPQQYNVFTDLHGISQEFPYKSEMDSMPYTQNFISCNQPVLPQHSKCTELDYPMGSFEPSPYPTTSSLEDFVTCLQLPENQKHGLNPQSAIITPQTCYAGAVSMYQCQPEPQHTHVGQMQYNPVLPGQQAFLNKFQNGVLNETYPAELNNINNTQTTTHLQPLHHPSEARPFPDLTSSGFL
Sequence of CCAAT/enhancer-binding protein beta (Homo sapiens) (P17676 whole entry, looked up): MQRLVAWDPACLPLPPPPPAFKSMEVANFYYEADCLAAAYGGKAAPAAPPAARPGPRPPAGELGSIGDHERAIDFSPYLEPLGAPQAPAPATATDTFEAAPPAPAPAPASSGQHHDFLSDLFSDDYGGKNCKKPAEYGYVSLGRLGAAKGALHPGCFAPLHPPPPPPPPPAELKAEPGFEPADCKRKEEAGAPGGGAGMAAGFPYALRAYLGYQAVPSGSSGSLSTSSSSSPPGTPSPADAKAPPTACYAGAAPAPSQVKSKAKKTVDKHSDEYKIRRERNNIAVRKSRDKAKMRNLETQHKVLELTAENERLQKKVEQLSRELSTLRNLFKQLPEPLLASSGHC

For the compound `O=c1[nH]sc2ccccc12`, in assay [1], the AC50 – broadly, the concentration at which the activity in the assay is half-maximal – is 45.4 µM (active). The result in [2], in assay [3], in assay [4], in assay [5], in assay [6] and in assay [7] was inactive. Besides, the compound was called inactive in [8], in [9], in assay [10], in assay [11], in [12] and in [13]. The result in assay [14], in [15], in assay [16], in assay [17], in [18] and in assay [19] was inactive.

Turning to `c1ccc2n[nH]nc2c1`, the result in assay [1], in assay [2], in [3], in assay [4], in assay [5] and in assay [6] was inactive. Further, the result in [7], in [8], in [9], in assay [10], in assay [12] and in assay [13] was inactive. For the same compound, the call in [14], in [16], in [17], in [20], in assay [18] and in assay [19] was inactive. Further, the AC50 in [5] was 51.9 µM (active).

For the compound `CN1C(=O)N(c2ccccc2Br)Cc2cnc(Nc3ccc4c(c3)OCC(CO)O4)nc21` (stereo not drawn), the AC50 in assay [1] was 5.78 µM (active); in assay [2], 2.61 µM (active); in assay [4], 27.1 µM (active); in assay [6], 4.77 µM (active); in assay [13] it was 12.2 µM (active). Also, the outcome in assay [3], in assay [5], in assay [7], in assay [8], in assay [9] and in assay [10] was inactive. Further, the result in assay [11], in assay [12], in [14], in assay [15], in assay [16] and in assay [17] was inactive. Besides, the outcome in assay [20], in [18] and in assay [19] was inactive.
